# Test results reported in PubChem BioAssay AID623908 (Johns Hopkins Ion Channel Center, 2012).
# In all, about 2,500 compounds went through this assay and about 1,500 (60%) were called active.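 Rule for the calls: active = duplicate-averaged ratio beyond 3 SD from buffer wells, up or down, though filed actives are nearly all decreases; inactive = the rest.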 The set was probably picked from earlier hits. These entries were drawn from the full list.
# Assay: membrane potential response in parental HEK293 cells, counter-screen for CHT activator project, cell-based, membrane potential dye (AID 623908)
# Conditions: parental HEK293, membrane potential dye fluorescence (FDSS); at 10 µM; measured after EC20 choline addition
row,Structure (SMILES),ratio readout change
1,Cc1nc2ccc(N3CCN(C)CC3)cc2nc1C,-22.9 (active)
2,CN1CCN(c2cc(N3CCNCC3)ccc2[N+](=O)[O-])CC1,-81.4 (active)
3,CCN1CCN(c2ccc([N+](=O)[O-])cc2C#N)CC1,-38.3 (active)
4,CC[N+](CC)(CC)CCCCCCCCCC[N+](CC)(CC)CC,-41.6 (active)
5,CCCCCn1c(=O)c(C(=O)Nc2c(C)n(C)n(-c3ccccc3)c2=O)c(O)c2ccccc21,inactive
6,CCOc1ccc(-c2cc(C)[n+](CCN(CC)CC)c(-c3ccc(OCC)cc3)c2)cc1,inactive
